This note sets out measurements from PubChem BioAssay.

Assay [1] can be described thus: yeast TOR pathway RPL19A-GFP modulators, primary screen, cell-based, S. cerevisiae, multiplex flow cytometry (AID 1862; in the data active means percent of DMSO control GFP below about 86%;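 further: lower values mimic rapamycin by blocking the RPL19A rise seen in DMSO cells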). To be noted: S. cerevisiae RPL19A-GFP strain, flow cytometry fluorescence, 3 h; at 10 µM; stronger effect = lower value.
Assay [2] in a line: modulators of MEP2-GFP levels in yeast, primary screen, S. cerevisiae, multiplex flow cytometry (AID 1867;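 active means GFP response, as percent of the DMSO control, above the screen-wide mean plus 3 SD, about 139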;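 further: median GFP channel fluorescence of barcode-gated MEP2-GFP cells measured by flow cytometry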). To be noted: S. cerevisiae MEP2-GFP strain, 3 h, at 10 µM, stronger effect = higher value, 100% means same as DMSO wells.
A short description of assay [3]: modulators of CIT2-GFP expression in yeast, primary screen, S. cerevisiae, GFP fusion, multiplex flow cytometry (AID 1870).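 Further: barcoded CIT2-GFP strain pooled with four other GFP strains with rapamycin as positive control; median GFP fluorescence per well over plate mean of DMSO wells so 100% = DMSO.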 The note with it: 3 h, at 10 µM, stronger effect = higher value.
The nature of assay [4]: modulators of LAP4-GFP expression in yeast, primary screen, S. cerevisiae, multiplex flow cytometry (AID 1873;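 active means GFP signal, as percent of the solvent control, above the screen mean plus 3 SD, about 149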). The note with it: 3 h, at 10 µM, stronger effect = higher value.
Assay [5] is described as follows: modulators of AGP1-GFP expression in yeast TOR pathway, primary screen, cell-based, multiplex flow cytometry, S. cerevisiae (AID 1887;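 active means GFP signal above the screen-wide mean plus 3 SD, that is over about 124.5% of the solvent control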;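 further: AGP1-GFP fusion strain of S. cerevisiae within a five-strain barcoded multiplex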). The note with it: 3 h, at 10 µM, stronger effect = higher value.
The nature of assay [6]: inhibitors of CD8+ T cell-vesicle binding, pilot screen, LFA-1/ICAM-1 modulator project, MLPCN validation set, flow cytometry (AID 2523;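 active means response below a set limit, under 55% cells CD8-positive and vesicle-bound, and CD8 cells' 90th-percentile brightness under 279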;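 on vesicle binding response: mean PE anti-B7-1 fluorescence of CD8+ cells relative to row control; 100% = QL9-loaded vesicles with DMSO vehicle in the same plate row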). The note with it: 2C mouse CD8+ T cells, at 7 µM, stronger effect = lower value; double positive events: measured here: CD8+/vesicle+ event percentage.
For assay [7], the target named is Integrin beta-1 (Homo sapiens) + Integrin alpha-4 (Homo sapiens) (UniProt P13612+P05556). The experiment in a line: inhibition of HUTS-21 binding to VLA-4, pilot screen, VLA-4 allosteric modulator project, U937 cells, HUTS-21 mAb, flow cytometry, validation set (AID 2674;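 active means inhibition above 50%, about 3 SD of the validation set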;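 further: antibody binding induced by the VLA-4 ligand LDV present at three times its Kd; 0% = LDV ligand with antibody and no compound and 100% = antibody without LDV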). To be noted: HUTS-21 LIBS mAb binding, at 6.7 µM, stronger effect = higher value, binding induced by LDV ligand.

Assay [8] can be described thus: superoxide lowering in aged yeast cells, pilot screen, validation compound set (AID 2706;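 active means superoxide response below 65% of plate, a cut near 3 SD across the whole screen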;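 further: yeast exposed to compound for one week at 30 degrees C before staining; 100% = mean of all compound wells on the same plate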). The note with it: S. cerevisiae aging, superoxide DHE fluorescence; at 10 µM; stronger effect = lower value.
The target in assay [9] is Beta-adrenergic receptor kinase 1 (Homo sapiens) (UniProt P25098). The experiment in a line: GRK2 binders displacing RNA aptamer, biochemical, validation, human GRK2, bead flow cytometry (AID 488806;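 active means aptamer binding inhibition above 30%, about 3 SD of noise from non-fluorescent compounds; inactive means inhibition at or below 30%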). To be noted: bead-bound GRK2, FAM-aptamer displacement, at 10 µM, stronger effect = higher value.
For assay [10], the target named is Beta-2 adrenergic receptor (Homo sapiens) (UniProt P07550). The experiment in a line: beta2AR agonists driving receptor internalization, pilot screen, cell-based, FAP fluorogen, flow cytometry, validation set (AID 504459;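 active means percent response above 42, roughly 3 SD of non-fluorescent test compounds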;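 further: agonist-driven loss of surface beta2AR via internalization measured by FAP dye flow cytometry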). To be noted: Am2.2-beta2AR cells, FAP surface receptor flow cytometry; at 10 µM; stronger effect = higher value.
Assay [11] concerns the target AP-2 complex subunit beta (Homo sapiens) (UniProt P63010). The experiment in a line: inhibitors of arrestin peptide binding to AP2, pilot screen, biochemical, validation set, GST-AP2 beads, flow cytometry (AID 504541;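 active means inhibition above 54%, about 3 SD of non-fluorescent compounds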;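 further: AP2 carries R879A mutation and is captured from E. coli lysate; bead-bound FITC arrestin peptide fluorescence measuring arrestin peptide binding to AP2; 0% = DMSO wells and 100% = excess unlabeled arrestin peptide control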). To be noted: FITC arrestin peptide, at 10 µM, stronger effect = higher value, AP2 beta2 appendage fragment, R879A mutant.
Assay [12] in a line: yeast V-ATPase proton transport modulators, S. cerevisiae, pHLuorin, HTS validation (AID 504600; in the data active means response above about 15%;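 further: plate controls were DMSO for no effect and reference compound for full effect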). The note with it: S. cerevisiae pHLuorin cytosolic pH, at 10 µM, stronger effect = higher value.
For assay [13], the system named is anti-desmoglein-3 scFv antibody binding to human DSG3. The experiment in a line: inhibitors of anti-DSG3 scFv binding to DSG3, pilot screen, biochemical, validation compound set, bead-based, flow cytometry (AID 588368;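 active means binding below the plate cutoff, the plate median minus 3 SD, with a reading above zero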;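 further: signal is the median channel fluorescence of bead-bound GFP antibody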). The note with it: Protein G beads, DSG3-Fc, scFv-GFP binding, at 10 µM, stronger effect = lower value.
Assay [14] in a line: inhibitors of fungal efflux pumps CDR1, CDR2, MDR1, pilot screen, validation compound set, multiplex, phenotypic (AID 588506;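 active means efflux inhibition above 0.42, the validation set average plus 4 SD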;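 further: Nile Red retained in cells so higher fluorescence means more efflux inhibition; 0 = negative control wells and 1 = enniatin B 25 µM full block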). The note with it: S. cerevisiae pump-expressing triplex, Nile Red efflux flow cytometry; at 10 µM; stronger effect = higher value; the pumps come from Candida albicans.
Assay [15] deals with ATP-binding cassette sub-family B member 6 (Homo sapiens) (UniProt Q9NP58). The experiment in a line: ABCB6 transporter inhibitors, pilot screen, K562-ABCB6 cells, flow cytometry, validation set (AID 588550;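 active means inhibition above the screen-wide mean plus 3 SD, about 51%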;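 further: 0% = DMSO wells and 100% = benzethonium chloride 70 µM positive control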). The note with it: K562-ABCB6 porphyrin accumulation, 1 h, at 10 µM, stronger effect = higher value.
Assay [16] is described as follows: promoters of myeloid differentiation in arrested cells, primary screen, cell-based, GFP/MAC1 double positive, flow cytometry, validation set (AID 588685;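 active means differentiation response of at least 50%, scaled between solvent and reference control, from cells with both markers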;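 further: compound exposure lasts four days before antibody staining and flow analysis; 0% = DMSO wells and 100% = 5 µM fulvestrant positive control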). To be noted: ER-HoxA9 marrow cells, stronger effect = higher value, normalized: vehicle 0, fulvestrant 100.

Structures are written as SMILES. Results filed as inconclusive are left out. Calls of active or inactive are those of the source.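 How the source made its calls, unless noted: active means percent response above a set limit, the screen-wide mean plus 3 SD (cut at about 130% in these data); inactive means the rest.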

ATP-binding cassette sub-family B member 6 (Homo sapiens), sequence (Q9NP58 whole entry, looked up): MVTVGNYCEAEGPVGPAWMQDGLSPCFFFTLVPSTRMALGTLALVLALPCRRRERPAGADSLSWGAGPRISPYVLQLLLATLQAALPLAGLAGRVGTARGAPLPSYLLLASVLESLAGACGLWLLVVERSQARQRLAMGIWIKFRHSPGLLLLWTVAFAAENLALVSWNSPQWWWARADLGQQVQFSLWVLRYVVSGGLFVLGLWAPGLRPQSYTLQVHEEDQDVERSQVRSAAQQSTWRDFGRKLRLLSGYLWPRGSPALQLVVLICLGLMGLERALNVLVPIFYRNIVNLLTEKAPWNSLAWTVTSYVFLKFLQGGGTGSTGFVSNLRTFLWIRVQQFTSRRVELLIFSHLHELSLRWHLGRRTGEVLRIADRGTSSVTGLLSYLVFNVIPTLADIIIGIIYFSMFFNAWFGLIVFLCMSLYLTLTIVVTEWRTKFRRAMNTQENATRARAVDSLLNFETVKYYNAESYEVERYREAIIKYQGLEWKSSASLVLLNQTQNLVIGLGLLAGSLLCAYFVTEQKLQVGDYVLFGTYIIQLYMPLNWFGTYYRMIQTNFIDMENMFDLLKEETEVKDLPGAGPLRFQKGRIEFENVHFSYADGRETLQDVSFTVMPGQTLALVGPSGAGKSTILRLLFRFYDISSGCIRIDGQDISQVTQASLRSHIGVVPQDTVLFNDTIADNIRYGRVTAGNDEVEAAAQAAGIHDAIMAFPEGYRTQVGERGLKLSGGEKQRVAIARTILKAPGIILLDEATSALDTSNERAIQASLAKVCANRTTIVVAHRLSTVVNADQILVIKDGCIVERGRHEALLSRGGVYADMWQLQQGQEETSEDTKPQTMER
Beta-adrenergic receptor kinase 1 (Homo sapiens), sequence (P25098 whole entry, looked up): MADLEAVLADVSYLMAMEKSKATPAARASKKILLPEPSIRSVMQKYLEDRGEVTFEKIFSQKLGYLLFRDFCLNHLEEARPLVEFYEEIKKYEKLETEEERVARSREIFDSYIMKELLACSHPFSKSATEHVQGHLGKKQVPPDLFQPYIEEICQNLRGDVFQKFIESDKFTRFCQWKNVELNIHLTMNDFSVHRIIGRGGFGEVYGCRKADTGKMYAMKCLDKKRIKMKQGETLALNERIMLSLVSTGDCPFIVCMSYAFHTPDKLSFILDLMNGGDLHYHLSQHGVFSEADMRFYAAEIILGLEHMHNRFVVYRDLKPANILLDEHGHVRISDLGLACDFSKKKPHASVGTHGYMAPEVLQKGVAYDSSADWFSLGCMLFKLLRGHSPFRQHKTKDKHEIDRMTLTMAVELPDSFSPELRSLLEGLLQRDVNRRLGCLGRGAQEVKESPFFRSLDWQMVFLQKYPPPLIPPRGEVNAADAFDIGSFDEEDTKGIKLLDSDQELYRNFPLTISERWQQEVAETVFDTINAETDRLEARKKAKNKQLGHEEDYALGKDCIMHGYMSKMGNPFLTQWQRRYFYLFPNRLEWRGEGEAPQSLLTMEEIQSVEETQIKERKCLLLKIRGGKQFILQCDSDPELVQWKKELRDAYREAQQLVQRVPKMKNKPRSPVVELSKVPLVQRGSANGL
AP-2 complex subunit beta (Homo sapiens), sequence (P63010 whole entry, looked up, the tested form may be a part, one chain of several): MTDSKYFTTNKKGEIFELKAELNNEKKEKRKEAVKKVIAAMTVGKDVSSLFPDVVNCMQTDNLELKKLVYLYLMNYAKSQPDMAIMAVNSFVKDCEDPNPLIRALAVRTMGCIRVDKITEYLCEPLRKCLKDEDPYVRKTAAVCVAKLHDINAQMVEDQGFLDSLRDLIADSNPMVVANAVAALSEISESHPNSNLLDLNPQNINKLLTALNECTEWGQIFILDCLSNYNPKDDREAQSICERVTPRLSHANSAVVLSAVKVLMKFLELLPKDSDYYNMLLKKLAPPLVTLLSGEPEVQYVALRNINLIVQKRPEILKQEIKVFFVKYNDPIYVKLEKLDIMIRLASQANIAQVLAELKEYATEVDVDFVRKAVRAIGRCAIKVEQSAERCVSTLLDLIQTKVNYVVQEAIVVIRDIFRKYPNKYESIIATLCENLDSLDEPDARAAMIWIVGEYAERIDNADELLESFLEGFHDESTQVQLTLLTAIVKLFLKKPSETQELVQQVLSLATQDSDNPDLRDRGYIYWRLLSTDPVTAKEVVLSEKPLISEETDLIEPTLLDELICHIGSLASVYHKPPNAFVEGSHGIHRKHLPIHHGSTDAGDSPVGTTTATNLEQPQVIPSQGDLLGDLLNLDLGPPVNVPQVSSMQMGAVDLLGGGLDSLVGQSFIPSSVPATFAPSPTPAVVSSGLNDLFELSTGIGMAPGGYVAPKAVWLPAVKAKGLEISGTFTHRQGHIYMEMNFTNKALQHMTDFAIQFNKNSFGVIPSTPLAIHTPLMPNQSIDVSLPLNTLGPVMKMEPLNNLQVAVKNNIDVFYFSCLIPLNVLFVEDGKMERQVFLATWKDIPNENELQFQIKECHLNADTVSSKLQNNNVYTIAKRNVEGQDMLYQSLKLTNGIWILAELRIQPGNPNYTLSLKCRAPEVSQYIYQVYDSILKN
Integrin beta-1 (Homo sapiens) + Integrin alpha-4 (Homo sapiens), sequence (P05556 whole entry, looked up): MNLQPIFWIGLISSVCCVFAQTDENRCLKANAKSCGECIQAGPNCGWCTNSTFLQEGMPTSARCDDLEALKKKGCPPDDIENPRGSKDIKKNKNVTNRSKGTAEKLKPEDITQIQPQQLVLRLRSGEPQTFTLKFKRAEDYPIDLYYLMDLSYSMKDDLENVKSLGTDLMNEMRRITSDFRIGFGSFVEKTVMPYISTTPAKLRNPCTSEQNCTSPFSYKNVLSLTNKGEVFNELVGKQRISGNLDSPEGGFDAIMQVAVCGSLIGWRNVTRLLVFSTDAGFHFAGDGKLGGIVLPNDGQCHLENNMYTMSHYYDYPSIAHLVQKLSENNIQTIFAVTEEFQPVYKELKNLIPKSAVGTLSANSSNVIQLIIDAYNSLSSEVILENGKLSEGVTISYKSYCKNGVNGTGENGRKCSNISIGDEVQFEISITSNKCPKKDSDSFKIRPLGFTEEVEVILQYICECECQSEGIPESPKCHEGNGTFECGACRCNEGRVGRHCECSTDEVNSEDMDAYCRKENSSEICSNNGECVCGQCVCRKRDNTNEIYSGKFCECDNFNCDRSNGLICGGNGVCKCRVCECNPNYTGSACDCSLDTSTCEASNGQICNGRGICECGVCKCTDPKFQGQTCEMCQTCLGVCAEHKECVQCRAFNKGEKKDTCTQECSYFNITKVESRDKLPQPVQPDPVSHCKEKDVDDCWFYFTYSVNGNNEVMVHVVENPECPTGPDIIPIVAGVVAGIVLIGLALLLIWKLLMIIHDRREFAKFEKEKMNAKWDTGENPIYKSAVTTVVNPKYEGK
Integrin beta-1 (Homo sapiens) + Integrin alpha-4 (Homo sapiens), sequence (P13612 whole entry, looked up): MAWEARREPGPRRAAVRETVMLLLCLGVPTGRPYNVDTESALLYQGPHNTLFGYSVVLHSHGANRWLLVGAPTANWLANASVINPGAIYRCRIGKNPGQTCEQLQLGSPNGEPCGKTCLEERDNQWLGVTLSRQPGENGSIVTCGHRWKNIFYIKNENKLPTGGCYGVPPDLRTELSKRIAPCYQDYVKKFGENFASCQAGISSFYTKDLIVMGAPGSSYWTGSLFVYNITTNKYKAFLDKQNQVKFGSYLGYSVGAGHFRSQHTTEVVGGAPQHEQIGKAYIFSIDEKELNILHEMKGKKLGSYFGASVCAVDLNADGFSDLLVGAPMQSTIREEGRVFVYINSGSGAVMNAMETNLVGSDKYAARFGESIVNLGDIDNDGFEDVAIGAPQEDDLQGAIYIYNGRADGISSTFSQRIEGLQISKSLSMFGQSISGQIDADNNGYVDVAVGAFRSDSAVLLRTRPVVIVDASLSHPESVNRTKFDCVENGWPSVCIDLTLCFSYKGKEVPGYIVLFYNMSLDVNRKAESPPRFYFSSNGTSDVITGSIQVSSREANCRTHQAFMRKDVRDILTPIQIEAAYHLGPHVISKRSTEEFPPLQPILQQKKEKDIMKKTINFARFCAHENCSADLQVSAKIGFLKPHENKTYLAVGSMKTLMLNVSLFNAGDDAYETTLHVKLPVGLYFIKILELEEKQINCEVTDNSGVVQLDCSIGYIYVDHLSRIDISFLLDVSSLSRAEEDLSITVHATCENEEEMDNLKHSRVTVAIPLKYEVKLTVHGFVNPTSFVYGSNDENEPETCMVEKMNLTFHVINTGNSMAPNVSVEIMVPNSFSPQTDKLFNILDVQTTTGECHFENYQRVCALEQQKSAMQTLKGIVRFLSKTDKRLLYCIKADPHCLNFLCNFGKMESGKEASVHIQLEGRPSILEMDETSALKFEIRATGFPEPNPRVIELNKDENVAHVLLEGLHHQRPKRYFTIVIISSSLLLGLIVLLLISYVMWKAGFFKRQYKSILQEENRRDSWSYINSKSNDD
Beta-2 adrenergic receptor (Homo sapiens), sequence (P07550 whole entry, looked up): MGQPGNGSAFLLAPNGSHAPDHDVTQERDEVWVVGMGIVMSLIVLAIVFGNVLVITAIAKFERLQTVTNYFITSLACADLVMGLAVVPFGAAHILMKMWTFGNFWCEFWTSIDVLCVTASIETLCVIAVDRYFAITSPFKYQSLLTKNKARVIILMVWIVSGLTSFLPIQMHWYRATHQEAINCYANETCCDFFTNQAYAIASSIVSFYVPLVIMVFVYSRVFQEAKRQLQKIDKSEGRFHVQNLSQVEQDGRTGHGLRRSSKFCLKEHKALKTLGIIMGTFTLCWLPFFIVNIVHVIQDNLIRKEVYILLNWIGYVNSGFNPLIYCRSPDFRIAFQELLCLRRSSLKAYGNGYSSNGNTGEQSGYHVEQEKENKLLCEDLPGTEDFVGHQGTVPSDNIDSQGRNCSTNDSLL

On to `COc1ccc(N2CCN(C(=S)NCc3ccccc3)CC2)cc1`, for which the percent of DMSO control GFP in assay [1] was 91.7% (inactive). The GFP response vs DMSO is 133% (inactive) in assay [2] and 81.4% (inactive) in assay [4]. Further, the percent response of DMSO control in assay [3] is 101% (inactive). Moreover, in assay [5], the GFP response, % of DMSO is 88.2% (inactive). Further, the double positive events in assay [6] amounted to 65.5%. For the same compound, the vesicle binding response in assay [6] was 171% (inactive). The inhibition in assay [7] was 0.64% (inactive); in [11], 30.1% (inactive); in assay [15], 0% (inactive). For the same compound, in assay [8], the superoxide response (% of plate) was 82.1% (inactive). For the same compound, in assay [9], the aptamer binding inhibition was 2% (inactive). Also, the response was -3.32% (inactive) in assay [10] and -3.6% (inactive) in assay [12]. Moreover, in assay [13], the binding (% of control) is 108% (inactive). For the same compound, the efflux inhibition (fraction of control) in assay [14] is 0.16 (inactive). In assay [16], the differentiation response was 4.09% (inactive).
As for `CCc1ccc2oc(=O)cc(CN3CCC(C)CC3)c2c1`, the percent of DMSO control GFP in assay [1] is 95% (inactive). The values for the GFP response vs DMSO in [2] and in assay [4] were 104% (inactive) and 123% (inactive), respectively. For the same compound, the percent response of DMSO control in assay [3] was 95.8% (inactive). Moreover, the GFP response, % of DMSO in assay [5] was 95.8% (inactive). In [6], this compound returned a double positive events of 53.7%. Further, the vesicle binding response in [6] is 178% (inactive). In addition, the inhibition in [7] is -18.2% (inactive); in assay [11] it was -0.51% (inactive); in [15], -5% (inactive). Further, in [8], the superoxide response (% of plate) is 98.9% (inactive). Besides, the aptamer binding inhibition in assay [9] is 0% (inactive). In addition, the response in assay [10] is 13.8% (inactive); in assay [12], 85.2% (active). Further, in assay [13], the binding (% of control) was 103% (inactive). Moreover, in [14], the efflux inhibition (fraction of control) was -0.06 (inactive). Moreover, in [16], the differentiation response is -12% (inactive).
`CC(=O)N(C(C)=O)c1nc2nc(C)cc(C)n2n1`: in [1], the percent of DMSO control GFP is 94.6% (inactive). Besides, the GFP response vs DMSO is 133% (inactive) in assay [2] and 86.4% (inactive) in assay [4]. Also, the percent response of DMSO control in assay [3] is 110% (inactive). The GFP response, % of DMSO in [5] was 107% (inactive). The compound further gave a double positive events in assay [6] of 67.9%. The vesicle binding response in assay [6] was 236% (inactive). Further, the values for the inhibition in [7], in assay [11] and in assay [15] were 0.64% (inactive), -10.8% (inactive) and 11% (inactive), respectively. Further, in [8], the superoxide response (% of plate) is 98.5% (inactive). Further, the aptamer binding inhibition in [9] is 6% (inactive). The response in assay [10] was -13.9% (inactive); in assay [12], -0.39% (inactive). Also, the binding (% of control) in assay [13] was 102% (inactive). Further, in assay [14], the efflux inhibition (fraction of control) is -0.13 (inactive). In addition, the differentiation response in assay [16] was -6.55% (inactive).
For the compound `O=c1c2ccccc2nc2n1CCCN2`, the percent of DMSO control GFP in assay [1] is 103% (inactive). The GFP response vs DMSO in assay [2] was 97.4% (inactive); in assay [4], 98.2% (inactive). For the same compound, the percent response of DMSO control in assay [3] was 111% (inactive). For the same compound, the GFP response, % of DMSO in [5] was 103% (inactive). In [6], this compound returned a double positive events of 50.4%. For the same compound, the vesicle binding response in [6] is 72.9% (active). The inhibition in [7] was -7.25% (inactive); in [11] it was -9.42% (inactive); in assay [15], 2% (inactive). Besides, the superoxide response (% of plate) in assay [8] is 102% (inactive). Besides, the aptamer binding inhibition in assay [9] was -1% (inactive). Besides, the values for the response in [10] and in assay [12] were -10.8% (inactive) and -1.39% (inactive), respectively. Further, the binding (% of control) in assay [13] was 102% (inactive). Moreover, the efflux inhibition (fraction of control) in assay [14] was -0.1 (inactive). Further, in assay [16], the differentiation response is -16.8% (inactive).
As for `O=C(O)[C@H](Cc1ccccc1)NC(=O)N1CCC(Cc2ccccc2)CC1`, the percent of DMSO control GFP in [1] is 104% (inactive). In addition, the GFP response vs DMSO in assay [2] was 102% (inactive); in [4], 100% (inactive). Moreover, in [3], the percent response of DMSO control is 96% (inactive). In addition, in assay [5], the GFP response, % of DMSO is 99.9% (inactive). Further, in assay [6], the double positive events is 67%. The vesicle binding response in assay [6] was 122% (inactive). For the same compound, the inhibition in assay [7] was -0.31% (inactive); in assay [11], 4.86% (inactive); in assay [15] it was 6% (inactive). For the same compound, the superoxide response (% of plate) in [8] is 108% (inactive). Moreover, in [9], the aptamer binding inhibition is -6% (inactive). In addition, the response in assay [10] is 9.92% (inactive); in assay [12], 0.86% (inactive). The binding (% of control) in assay [13] was 99.5% (inactive). Further, the efflux inhibition (fraction of control) in [14] is -0.18 (inactive). Moreover, the differentiation response in assay [16] was -5.68% (inactive).
In the case of `COC(=O)c1cc(Br)c(=O)n(CCc2ccc(O)cc2)c1`, the percent of DMSO control GFP in assay [1] was 95.2% (inactive). Also, the GFP response vs DMSO in assay [2] is 109% (inactive); in assay [4], 123% (inactive). Also, in assay [3], the percent response of DMSO control was 93.9% (inactive). Further, the GFP response, % of DMSO in assay [5] was 99.7% (inactive). In addition, the double positive events in [6] was 57.8%. Also, in assay [6], the vesicle binding response is 234% (inactive). In addition, the results for the inhibition in [7], in [11] and in assay [15] were 6.4% (inactive), 4.99% (inactive) and 8% (inactive), respectively. Further, the superoxide response (% of plate) in assay [8] was 103% (inactive). The aptamer binding inhibition in assay [9] is 5% (inactive). The results for the response in [10] and in [12] were -13.9% (inactive) and -0.03% (inactive), respectively. Also, the binding (% of control) in assay [13] was 96.8% (inactive). The efflux inhibition (fraction of control) in assay [14] is -0.17 (inactive). Moreover, the differentiation response in [16] is -10.4% (inactive).
Turning to `CCOC(=O)c1ccc(N2C(=O)C(CC(=O)NC)N(CCc3ccc(OC)c(OC)c3)C2=S)cc1` (centres undefined), in [1], the percent of DMSO control GFP is 103% (inactive). In addition, the values for the GFP response vs DMSO in assay [2] and in [4] were 99.9% (inactive) and 104% (inactive), respectively. In addition, in assay [3], the percent response of DMSO control was 101% (inactive). The GFP response, % of DMSO in assay [5] is 98.8% (inactive). In [6], this compound gave a double positive events of 59.4%. The vesicle binding response in [6] is 248% (inactive). Also, the inhibition is 6.85% (inactive) in assay [7], -11.1% (inactive) in [11] and 4% (inactive) in [15]. Also, in [8], the superoxide response (% of plate) was 113% (inactive). In addition, the aptamer binding inhibition in [9] is 5% (inactive). Moreover, the response in [10] is 5.49% (inactive); in assay [12] it was 0.17% (inactive). The binding (% of control) in [13] is 103% (inactive). In [14], the efflux inhibition (fraction of control) was 0.26 (inactive). In addition, the differentiation response in [16] was -1.12% (inactive).
